According to the supplement of paper PMC6555819:

Assays:
Assay in all cases: PBM binding z-score (relative to random genomic background probes); higher = stronger binding; sequences stand for … in GC…GCGATTGACAGCGTAGAATGAAGG
[1] = system: RARb homodimer (NR concentration 270 nM)
Summary of the method: (§1)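 Custom Agilent 4×180K protein-binding microarrays carried double-stranded probes, each with a 34-nt variable region. These regions held direct-repeat seeds, single-nucleotide variants, half-site ablations and random human genomic background sequences. Ligand-free nuclear receptor dimers were incubated on the arrays for 1 h, antibodies against each partner (one per run) detected binding, and scanned fluorescence was regression-normalized. Binding z-scores take the random background probes as reference.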

[2] = system: RARg:RXRa (NR concentration 270 nM, RXRa partner concentration 90 nM)
Summary of the method: as §1

[3] = system: RARg homodimer (NR concentration 270 nM)
Summary of the method: as §1

[4] = system: RXRa DBDmut IVT, anti-RXR (DBD mutation: RXRa K156A/R161A, NR concentration 90 nM)
Summary of the method: as §1

[5] = system: RXRa homodimer (NR concentration 180 nM)
Summary of the method: as §1

[6] = system: THRa:RXRa (NR concentration 90 nM, RXRa partner concentration 90 nM)
Summary of the method: as §1

[7] = system: THRa homodimer (NR concentration 90 nM)
Summary of the method: as §1

[8] = system: VDR homodimer (NR concentration 270 nM)
Summary of the method: as §1

TATGCTAGGTCAACGATGGTCAGCTAATCTGCTA gave a PBM binding z-score [1] of 3.36, a PBM binding z-score [2] of 4.02 and a PBM binding z-score [3] of 4.8. It also gave a PBM binding z-score [4] of 0.79, a PBM binding z-score [5] of 2.62 and a PBM binding z-score [6] of 3.24. For the same sequence, the PBM binding z-score [7] was 0.639 and the PBM binding z-score [8] was -0.267.

CCAGACTGGTGAGAAGGTAACTCAGCCTCGATTA showed a PBM binding z-score [1] of -0.313, a PBM binding z-score [2] of -0.398 and a PBM binding z-score [3] of -0.424. For the same sequence, the PBM binding z-score [4] was -0.127, the PBM binding z-score [5] was -0.237 and the PBM binding z-score [6] was -0.0936. It also gave a PBM binding z-score [7] of -0.27 and a PBM binding z-score [8] of -0.352.

In the case of ATCGAAAGGTCGAAGCTGAGTATACCCACCCGAA, the PBM binding z-score [1] is reported as 2.18, the PBM binding z-score [2] is reported as 3.83 and the PBM binding z-score [3] is reported as 3.5. For the same sequence, the PBM binding z-score [4] was 1.42, the PBM binding z-score [5] was 4.13 and the PBM binding z-score [6] was 1.73. For the same sequence, the PBM binding z-score [7] was 0.00439 and the PBM binding z-score [8] was 0.746.

Sequence CAAACTAGGTCAAGCGGTCAAAGTCCGCTTCCCG has a PBM binding z-score [1] of 4.55, a PBM binding z-score [2] of 5.64 and a PBM binding z-score [3] of 6.19. For the same sequence, the PBM binding z-score [4] was 1.57, the PBM binding z-score [5] was 4.04 and the PBM binding z-score [6] was 3.23. The PBM binding z-score [7] was 0.992 and the PBM binding z-score [8] was 1.5.

ATATGTAGGCTACATCCGGGTCATTCAGGCTATG was tested, and the PBM binding z-score [1] was 2.14, the PBM binding z-score [2] was 1.7 and the PBM binding z-score [3] was 1.22. It also gave a PBM binding z-score [4] of 0.518, a PBM binding z-score [5] of 1.95 and a PBM binding z-score [6] of 2.91. For the same sequence, the PBM binding z-score [7] was 2.14 and the PBM binding z-score [8] was 2.15.

Work on TCTCGGAGGACACGAATGGTCAGAGCTCGACATC yielded a PBM binding z-score [1] of 0.664, a PBM binding z-score [2] of 0.332 and a PBM binding z-score [3] of 1.29. It also gave a PBM binding z-score [4] of 0.733, a PBM binding z-score [5] of 0.156 and a PBM binding z-score [6] of 1.01. The PBM binding z-score [7] was 0.00528 and the PBM binding z-score [8] was -0.606.

ACAGACAGGTGCTGAAGGTAACTCAGGCTATCAT showed a PBM binding z-score [1] of -0.511, a PBM binding z-score [2] of -0.0198 and a PBM binding z-score [3] of 0.00684. It also gave a PBM binding z-score [4] of -0.376, a PBM binding z-score [5] of -0.0891 and a PBM binding z-score [6] of 0.3. For the same sequence, the PBM binding z-score [7] was -0.356 and the PBM binding z-score [8] was -0.984.
